This is an account of results in PubChem BioAssay (NCATS).

Several values for one entry are separate records, joined by “and”; a condition that tells them apart may be missing. Equal values may be shown once. Records with an inconclusive call do not appear. Activity calls are given as the source filed them. The call rests on the fitted dose curve; in most records, active means well fitted curve in the direction sought with a large enough effect; inconclusive means small, poorly fitted or top-dose-only effect, or another doubt; inactive means no such curve, though single readings can be large; an effect the other way counts as inactive or inconclusive.

A short description of test [1]: Quantitative highthroughput screen to assess conditional lethalithy of NOMO1 cells grown in RPMI1640 with untreated serum (RPMI+s) (AID 1963876). Further: nearly all actives have a fitted effect of over 35% in size. The conditions noted are these: NOMO1 AML cells in RPMI+serum, CellTiter-Glo viability, 48 h; series mostly up to 45.8 µM. In outline: (§1)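 Each medium arm—HPLM with 10% dialyzed FBS, or RPMI1640 with 5 mM glucose and 10% untreated or dialyzed FBS—was screened against an 11-point, 3-fold compound titration for 48 h at 37 °C, with CellTiter-Glo luminescence as endpoint.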

The nature of test [2]: Quantitative highthroughput screen to assess conditional lethalithy of NOMO1 cells grown in RPMI1640 with dialyzed fetal bovine serum (RPMI+ds) (AID 1963877). Further: nearly all actives have a fitted effect of over 30% in size. The settings on record: NOMO1 in RPMI+dialyzed FBS viability, ATP luminescence, 48 h; series mostly up to 45.8 µM. In short, it runs like this: as §1
The nature of test [3]: Quantitative highthroughput screen to assess conditional lethalithy of NOMO1 cells grown in Human Plasma-Like Medium with dialyzed fetal bovine serum (HPLM+ds) (AID 1963878). Further: nearly all actives have a fitted effect of over 35% in size. The settings on record: NOMO1 AML cells in HPLM+ds, CellTiter-Glo viability, 48 h; series mostly up to 45.8 µM. In short, it runs like this:
as §1

The nature of test [4]: Viability qHTS for spleen associated tyrosine kinase inhibitor (SYKi) drug resistant MV4-11 cells (AID 1963824). Further: nearly all actives have a fitted effect of over 35% in size. The conditions noted are these: SYKi-resistant MV4-11 viability, CellTiter-Glo, 72 h; series mostly up to 45 µM. In short, it runs like this: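 CellTiter-Glo luminescence, read 10 min after reagent addition, reports viability after a 72 hr compound exposure. Cells are an MV4-11 line made resistant to SYK inhibition, seeded at 500 per well onto compound-containing plates.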

Test [5] is described as follows: Cellular viability qHTS for adrenocortical cancer (ACC) cell line NCI-H295R (AID 1963990). Further: nearly all actives have a fitted effect of over 60% in size. The conditions noted are these: CellTiter-Glo ATP luminescence, 48 h; series mostly up to 46.1 µM. In short, it runs like this:
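IC50 and maximal efficacy derive from four-parameter logistic modelling of titration curves, with reads scaled between DMSO-only wells (0%) and doxorubicin hydrochloride (100% inhibition). Compounds spanned up to 46 uM over 48 h.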

Test [6] can be described thus: Quantitative highthroughput screen to assess conditional lethalithy of P12 Ichikawa cells grown in Human Plasma-Like Medium with dialyzed fetal bovine serum (HPLM+ds) (AID 1963879). Further: nearly all actives have a fitted effect of over 35% in size. The conditions noted are these: ATP luminescence, 48 h; Potency: viability; series mostly up to 45.8 µM. In outline:
as §1

The nature of test [7]: Quantitative highthroughput screen to assess conditional lethalithy of P12 Ichikawa cells grown in RPMI1640 with dialyzed fetal bovine serum (RPMI+ds) (AID 1963880). Further: nearly all actives have a fitted effect of over 35% in size. The settings on record: ATP luminescence, 48 h; Potency: P12-Ichikawa viability; series mostly up to 45.8 µM. In short, it runs like this: as §1
Potency means the concentration at half of the fitted maximal effect.

As to `CC1(C)O[C@@H]2C[C@@H]3[C@H]4C[C@@H](F)C5=CC(=O)C=C[C@]5(C)[C@@]4(F)[C@@H](O)C[C@]3(C)[C@]2(C(=O)CO)O1`, the Potency entry in test [1], in test [2] and in test [3] was “inactive” in each case.

On to `O=C(NOCC(O)CO)c1ccc(F)c(F)c1Nc1ccc(I)cc1F` (centres undefined), for which, in test [4], the Potency is 0.148 µM (active). Moreover, the Potency result in test [5] is “inactive”.

On to `CN[C@@H]1[C@H](O[C@H]2[C@H](O[C@@H]3[C@@H](O)[C@H](O)[C@@H](N=C(N)N)[C@H](O)[C@H]3N=C(N)N)O[C@@H](C)[C@]2(O)C=O)O[C@@H](CO)[C@H](O)[C@H]1O`, for which the Potency result in test [4] and in test [5] was “inactive” throughout.

Regarding `CC(=O)N1CCN(c2ccc(OC[C@H]3CO[C@](Cn4ccnc4)(c4ccc(Cl)cc4Cl)O3)cc2)CC1`, the Potency result in test [1], in test [2] and in test [3] was “inactive” in each case.

With `CCCOc1ccc(CCc2nc3cc(-c4c(C)noc4C)ccc3n2CCN2CCOCC2)cc1`, the Potency in test [4] is 5.25 µM (active); in test [5], 22.4 µM (active).

Regarding `CC1(C)C(N(O)C(=O)Nc2ccc(Cl)cc2)N(c2ccc(Cl)cc2)C(=O)N1CC(=O)NN=CC=Cc1ccc([N+](=O)[O-])o1` (centres undefined), the Potency result in test [1] is “inactive”.

As for `Cc1ccccc1C(=O)Nc1ccc(C(=O)N2CCCC(N(C)C)c3ccccc32)cc1` (centres undefined), the Potency in test [4] was 4.73 µM (active) and 4.61 µM (active); in test [5], 1.64 µM (active).

Take `CCCCCN=C(N)N/N=C/c1c[nH]c2ccc(OC)cc12`: the Potency in test [4] is 2.66 µM (active); in test [5], 23.1 µM (active).

As to `CC1CC2C3CCC4=CC(=O)C=C[C@]4(C)[C@@]3(F)[C@@H](O)C[C@]2(C)[C@@]1(O)C(=O)CO` (some centres undefined), the Potency result in test [1], in test [2] and in test [3] was “inactive” throughout.

On to `Cc1c(C(=O)N2CCOc3ccc(-c4ccc(N)nc4)cc3C2)ccc(S(C)(=O)=O)c1F`, for which the Potency in test [4] was 3.26 µM (active); in test [5], 8.91 µM (active).

Turning to `CC(=O)O[C@]1(C(C)=O)CC[C@H]2[C@@H]3C[C@H](C)C4=CC(=O)CC[C@]4(C)[C@H]3CC[C@@]21C`, the Potency in test [4] is 9.44 µM (active) and 13.2 µM (active). The Potency result in test [5] is “inactive”.

With `O=C(NOCC(O)CO)c1cc(Br)c(F)c(F)c1Nc1ccc(I)cc1F` (centres undefined), the Potency is 0.59 µM (active) in test [4] and 15.8 µM (active) in test [5].

In the case of `Nc1cccc2c(N)cccc12`, the figures for the Potency in test [4] and in test [5] were 0.545 µM (active) and 39.8 µM (active), respectively.

Take `CC[C@]12CCCN3CCc4c(n(c5ccccc45)C(=O)C1)[C@@H]32`: the Potency is 8.41 µM (active) and 23.1 µM (active) in test [4]; 5.8 µM (active) in test [5].

Take `CCCCCCCCCCCCCCNCCO`: the Potency in test [4] was 16.8 µM (active); in test [5] it was 23.1 µM (active).

With `Cc1cc(C(=O)Nc2cc(Oc3ccc4nc(NC(=O)C5CC5)cn4n3)ccc2C)n(C)n1`, the Potency in test [4] is 14.8 µM (active); in test [5], 22.4 µM (active).

For `Cc1ccc2nc(N)[nH]c(=O)c2c1Sc1ccncc1`, in test [4], the Potency was 4.61 µM (active). The Potency entry in test [5] is “inactive”.

Consider `CN(C)CCOc1ccc(-c2nc(-c3ccc4c(c3)CCC4=NO)c(-c3ccncc3)[nH]2)cc1`, for which, in test [1], the Potency result was “inactive”. In addition, the Potency in test [2] is 18.7 µM (active).

For the compound `CN(C(=O)CN(CCO)CC(=O)N(C)C(C)(C)Cc1ccccc1)C(C)(C)Cc1ccccc1`, the results for the Potency in test [4] and in test [5] were 9.44 µM (active) and 23.1 µM (active), respectively.

With `COc1ccc(-c2ccc3c(N4CCOC[C@@H]4C)nc(N4CCOC[C@@H]4C)nc3n2)cc1CO`, the figures for the Potency in test [4] and in test [5] were 0.148 µM (active) and 0.178 µM (active), respectively.

On to `Cc1ccc(Nc2nnc(Cc3ccncc3)c3ccccc23)cc1Br`, for which, in test [4], the Potency was 10.5 µM (active). Besides, the Potency result in test [5] was “inactive”.

On to `CC(=O)Nc1cc(Oc2ccc3c(nc(Nc4ccc(F)cc4F)n3C)c2C)ccn1`, for which the Potency in test [4] was 1.66 µM (active); in test [5], 2.24 µM (active).

For `O=C(OCCOCCO)c1ccccc1Nc1cccc(C(F)(F)F)c1`, the Potency in test [4] is 14.6 µM (active); in test [5], 25.9 µM (active).

With `CC(C)OC(=O)CCCC=CC[C@@H]1[C@H](C=C[C@@H](O)COc2cccc(C(F)(F)F)c2)[C@H](O)C[C@@H]1O`, the Potency in test [1] is 33.2 µM (active).

For `COc1cc(=C2C=c3ccccc3=N2)[nH]c1=Cc1[nH]c(C)cc1C`, the Potency entry in test [1] is “inactive”.

`CC[C@@]1(O)C(=O)OCc2c1cc1n(c2=O)Cc2c-1nc1cc(F)c(C)c3c1c2[C@@H](N)CC3`: the Potency in test [4] was 0.0042 µM (active); in test [5] it was 5.01 µM (active).

In the case of `COC(=O)C1=CO[C@@H](O)[C@@H]2C(CO)=CC[C@@H]12`, the Potency result in test [1] and in test [2] was “inactive” throughout.

Consider `CO[C@H]1/C=C\O[C@@]2(C)Oc3c(C)c(O)c4c(O)c(c(C=NN5CCN(C6CCCC6)CC5)c(O)c4c3C2=O)NC(=O)C(C)=CC=C[C@H](C)[C@H](O)[C@@H](C)[C@@H](O)[C@@H](C)[C@H](OC(C)=O)[C@H]1C`, for which the Potency is 1.66 µM (active) in test [1]; 2.64 µM (active) in test [2]; 2.35 µM (active) in test [3]; 2.64 µM (active) in test [6]; 2.64 µM (active) in test [7].
